Records with an inconclusive call do not appear. Calls of active or inactive are those of the source.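 Rule for the calls, unless noted: active = viability loss from added drug above about 55%, and viability with drug at most 40%, in both replicates (limit read from the data, passing the limit was not always enough); inconclusive = both conditions met in only one replicate; inactive = neither replicate meets both conditions.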

A short description of test [1]: reducers of endogenous Her2 protein level, primary screen, SKBR3 breast tumor cells, AlphaScreen, ATP viability (AID 461;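 active = Her2 level under about 52% in both replicate screens, with viability over 70% of control, limit read from the data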;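 for Her2 level: lower value means less Her2 protein in the cells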;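 for viability: percent of carrier control wells set as 100% viability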). The following applies: 18-24 h, measured here: SKBR3 viability, ATP luminescence, at 10 µM.
Test [2] deals with Receptor tyrosine-protein kinase erbB-2 (Homo sapiens) (UniProt P04626). The test is described as above. To be noted: 18-24 h, at 10 µM, stronger effect = lower value.
Test [3] can be described thus: SK-BR-3 cell growth inhibitors, pilot screen, 24 h, human (AID 572;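 active = viability at or below 10% of carrier control in both of two separate runs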;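 note: compound exposure lasted between 18 and 24 h rather than exactly 24 h; 100% = carrier-treated control wells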). The following applies: SK-BR-3 viability, CellTiter-Glo luminescence, at 10 µM, stronger effect = lower value.
The nature of test [4]: HUVEC growth inhibition – cell-based, human, primary screen (AID 575;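 active = viability at or below 30% in both replicate assays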;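 note: 100% = median of untreated cell wells with 0.1% DMSO on each plate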). To be noted: HUVEC proliferation, CellTiter-Glo luminescence, 72 h; at 10 µM; stronger effect = lower value.
Test [5] can be described thus: growth inhibitors of H69AR lung tumor, primary screen, human, duplicate replicates (AID 580;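 active = viability at or under a set limit in both replicates, limit being median viability minus 3 SD, cut at about 48% in these data, passing the limit was not always enough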;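 note: 100% = mean luminescence of untreated wells and 0% = no signal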). The following applies: H69AR lung tumor cells viability, ATP luminescence, 72 h; at 10 µM; stronger effect = lower value.
Test [6] is described as follows: reversal of MRP1-mediated doxorubicin resistance, pilot screen, H69AR cells, doxorubicin co-treatment (AID 601). To be noted: CellTiter-Glo, 72 h, at 10 µM; for differential viability (reversal): stronger effect = higher value.
Test [7] is described as follows: 384-well plate pilot, post-Golgi transport modulator project, inhibition of yeast transport mutant growth (AID 636; in the data active = inhibition above about 31%). To be noted: absorbance 615 nm, about 18 h, stronger effect = higher value.
Test [8] is described as follows: growth suppression of yeast trafficking mutant, preliminary HTS, modulators of trafficking downstream of Golgi apparatus project, 1536-format plate, OD 615 nm (AID 637; in the data active = inhibition above about 30%). The following applies: yeast transport mutant growth, absorbance 615 nm, 18 h; stronger effect = higher value.
Test [9] is described as follows: OD615 S. cerevisiae growth inhibition, permissive medium, pilot counter-assay, permissive growth control for S. cerevisiae lifespan shortening project (AID 705;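 active = growth inhibition above 25% in both replicates, a cutoff set 3 SD above the mean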). The following applies: OD615, 24 h, at 10 µM, stronger effect = higher value.
Test [10] in a line: Restrictive medium S. cerevisiae growth inhibition, OD615, pilot screen of yeast lifespan reduction project, restrictive growth control (AID 706;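 active = growth inhibition above a set limit, 3 SD over mean compound inhibition, in both replicates, cut at about 43% in these data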;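 note: modified DeaD lifespan yeast strain shifted to restrictive glucose medium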). To be noted: OD615, 48 h, at 10 µM, stronger effect = higher value.
A short description of test [11]: viability gain of MRP-1-high H69AR cells under doxorubicin, pilot screen, MRP-1 activator project, CellTiter-Glo, duplicate (AID 807;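 active = viability increase at or above a cutoff of the median across tested compounds plus 3 SD, cut at about 8.5% in these data, passing the limit was not always enough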;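 note: compound pretreatment 18-22 h then 72 h combined with doxorubicin; 0% = doxorubicin alone and 100% = vehicle without doxorubicin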). The following applies: H69AR viability with doxorubicin, CellTiter-Glo luminescence; at 10 µM; stronger effect = higher value.
Test [12] is described as follows: growth suppression of beta-catenin knockout HCT116, pilot screen, human colon tumor cells (AID 823;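 active = cell viability at or below a set limit in both duplicate runs, the limit being the all-compound median minus 4 SD, cut at about 23% in these data, passing the limit was not always enough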;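 note: 0% = wells killed by 20 µM Hyamine and 100% = untreated DMSO cell wells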). To be noted: CellTiter-Glo, 60 h, at 10 µM, stronger effect = lower value.
A short description of test [13]: growth suppression of PTEN-deleted HCT116, pilot screen, cell-based, HCT116 clonal line, CellTiter-Glo (AID 824;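 active = viability at or below 27.92% in each of two runs, the all-compound median minus 4 SD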;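 note: 0% = 20 µM Hyamine control and 100% = vehicle cell control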). To be noted: 60 h, at 10 µM, stronger effect = lower value.
A short description of test [14]: inhibitors of the yeast RAM network, pilot screen, dse1pr::URA3 reporter, 5-FOA selection (AID 869;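 active = inhibition over a set limit, the all-compound mean plus 3 SD, in both replicate runs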;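 note: 0% = DMSO wells with no growth and 100% = 10 µM 1-NA-PP1 with full growth; RAM network block rescues cells from 5-FOA so hits raise OD615 growth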). To be noted: S. cerevisiae dse1pr::URA3 5-FOA growth, OD615, 2 d; at 10 µM; stronger effect = higher value; strain carries analog-sensitive mutant Cbk1 kinase.
Test [15] can be described thus: RAM signaling pathway blockade in yeast – S. cerevisiae, Pdr1DBD-CYC8 efflux-inhibited sensitized strain, primary screen (AID 1298;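 active = RAM network inhibition above 8.4% in each of two replicates, 3 SD over the compound average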;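 note: 0% = DMSO untreated cells without growth and 100% = 10 µM 1-NA-PP1 full growth; higher means more yeast growth rescued from 5-FOA killing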). To be noted: S. cerevisiae cbk1-as DSE1-URA3 strain, 5-FOA growth OD615, 2 d; at 50 µM; stronger effect = higher value.
Setting [16] is: H69AR cells + 2 uM doxorubicin, measured here: viability with 2 uM doxorubicin, stronger effect = lower value.
Setting [17] is: H69AR cells, compound alone cytotoxicity.

Receptor tyrosine-protein kinase erbB-2 (Homo sapiens), sequence (P04626 whole entry, looked up): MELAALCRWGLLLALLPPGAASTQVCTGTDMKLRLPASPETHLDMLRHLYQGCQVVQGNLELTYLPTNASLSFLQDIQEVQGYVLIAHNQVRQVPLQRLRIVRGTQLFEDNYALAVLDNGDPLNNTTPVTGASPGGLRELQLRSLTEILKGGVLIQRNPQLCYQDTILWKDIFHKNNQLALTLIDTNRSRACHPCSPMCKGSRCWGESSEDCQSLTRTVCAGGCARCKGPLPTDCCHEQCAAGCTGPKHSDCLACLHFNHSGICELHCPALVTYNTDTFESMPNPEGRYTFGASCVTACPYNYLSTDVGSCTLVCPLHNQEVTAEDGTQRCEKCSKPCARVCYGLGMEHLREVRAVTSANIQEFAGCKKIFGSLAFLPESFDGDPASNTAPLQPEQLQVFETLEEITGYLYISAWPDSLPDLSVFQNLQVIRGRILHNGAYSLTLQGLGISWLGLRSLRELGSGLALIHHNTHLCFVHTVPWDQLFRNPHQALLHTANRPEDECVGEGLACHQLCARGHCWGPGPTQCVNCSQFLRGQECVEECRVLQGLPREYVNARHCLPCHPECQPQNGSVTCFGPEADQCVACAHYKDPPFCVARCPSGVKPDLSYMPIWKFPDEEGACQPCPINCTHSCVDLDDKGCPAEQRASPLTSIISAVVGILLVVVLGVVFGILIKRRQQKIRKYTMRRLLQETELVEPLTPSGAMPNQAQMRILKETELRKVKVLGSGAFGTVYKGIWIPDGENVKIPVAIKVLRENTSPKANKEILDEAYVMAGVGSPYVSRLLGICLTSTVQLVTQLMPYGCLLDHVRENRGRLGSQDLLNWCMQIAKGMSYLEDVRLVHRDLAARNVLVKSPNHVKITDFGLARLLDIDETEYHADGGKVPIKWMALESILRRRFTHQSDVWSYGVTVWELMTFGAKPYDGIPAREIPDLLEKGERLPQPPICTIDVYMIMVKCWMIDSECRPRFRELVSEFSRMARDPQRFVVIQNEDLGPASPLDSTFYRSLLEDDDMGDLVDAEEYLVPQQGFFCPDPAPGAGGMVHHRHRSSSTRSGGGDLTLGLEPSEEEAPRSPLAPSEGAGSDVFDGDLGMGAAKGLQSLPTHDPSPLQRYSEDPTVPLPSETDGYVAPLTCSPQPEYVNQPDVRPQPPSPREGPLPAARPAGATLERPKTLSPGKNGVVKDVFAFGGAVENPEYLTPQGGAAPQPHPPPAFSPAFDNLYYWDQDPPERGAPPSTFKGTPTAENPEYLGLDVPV

Take `COc1ccc(C)cc1S(=O)(=O)N1CCN(S(=O)(=O)c2cc(C)ccc2OC)CC1`: the viability was 110% in test [1]; 110% (inactive) in test [3]; 96.5% (inactive) in test [4]; 95% (inactive) in test [5]; 95.2% in test [6] (setting [16]); 95% in [6] (setting [17]). Further, the viability in [12] was 93.8% (inactive); in test [13], 90.9% (inactive). In addition, the Her2 level in [2] was 114% (inactive). Moreover, the differential viability (reversal) in test [6] (H69AR cells + 2 uM doxorubicin) was -0.24% (inactive). The figures for the inhibition in test [7], in test [8] and in [14] were -5.47% (inactive), -9.03% (inactive) and 2.31% (inactive), respectively. Further, the growth inhibition in test [9] is -15.6% (inactive); in [10], -26.2% (inactive). Further, the viability increase in [11] was -0.01% (inactive). In test [15], the RAM network inhibition is 3% (inactive).

Turning to `COc1ccc(N2CCN(C(c3ccccc3)c3sc4nc(C)nn4c3O)CC2)cc1` (stereo not drawn), the viability in test [1] is 91.5%; in test [3], 91.5% (inactive); in test [4] it was 82.2% (inactive); in test [5] it was 90% (inactive); in test [6] (setting [16]) it was 98.4%; in test [6] (setting [17]) it was 90%. Besides, the viability in test [12] is 96.8% (inactive); in test [13], 97.3% (inactive). The Her2 level in [2] is 101% (inactive). Further, the differential viability (reversal) in [6] (H69AR cells + 2 uM doxorubicin) is -8.41% (inactive). Moreover, the inhibition in test [7] is -4.93% (inactive); in [8] it was -2.17% (inactive); in test [14] it was 2.81% (inactive). For the same molecule, the growth inhibition is 1.81% (inactive) in [9] and -0.505% (inactive) in test [10]. In addition, the viability increase in test [11] is -1.28% (inactive). Moreover, the RAM network inhibition in test [15] is -0.02% (inactive).

With `COc1ccc(S(=O)(=O)N2CCCC2C(=O)Nc2ccc(O)cc2)cc1` (stereo not drawn), the viability in [1] is 93.5%; in test [3], 93.5% (inactive); in test [4], 92.6% (inactive); in [5] it was 98.4% (inactive); in test [6] (setting [16]), 94.4%; in test [6] (setting [17]) it was 98.4%. Further, the viability in test [12] and in [13] was 108% (inactive) in each case. Further, in test [2], the Her2 level is 106% (inactive). The differential viability (reversal) in test [6] (H69AR cells + 2 uM doxorubicin) was 3.97% (inactive). The figures for the inhibition in test [7], in test [8] and in [14] were 0.13% (inactive), -4.92% (inactive) and 1.98% (inactive), respectively. For the same molecule, the growth inhibition in test [9] was -1.65% (inactive); in test [10] it was 2.76% (inactive). Moreover, the viability increase in test [11] is -0.78% (inactive). In addition, the RAM network inhibition in test [15] is 4.8% (inactive).

With `Cc1ccc(CSc2nc3c(c(=O)[nH]2)CCC3)cc1`, the viability was 86.5% in test [1]; 86.5% (inactive) in test [3]; 79.7% (inactive) in test [4]; 93.1% (inactive) in test [5]; 75.2% in test [6] (setting [16]); 93.1% in [6] (setting [17]). For the same molecule, the viability in test [12] is 105% (inactive); in test [13] it was 92.9% (inactive). For the same molecule, the Her2 level in test [2] is 91.5% (inactive). In addition, the differential viability (reversal) in test [6] (H69AR cells + 2 uM doxorubicin) is 17.8% (inactive). For the same molecule, the figures for the inhibition in [7], in test [8] and in test [14] were -0.13% (inactive), 2.67% (inactive) and 3% (inactive), respectively. In addition, the growth inhibition in test [9] is -9.96% (inactive); in test [10], -26.7% (inactive). Also, the viability increase in test [11] was -0.74% (inactive). For the same molecule, the RAM network inhibition in [15] is 3.47% (inactive).

In the case of `CCOC(=O)CN1CC23C=CC(O2)C(C(=O)Nc2ccc(C(C)=O)cc2)C3C1=O` (stereo not drawn), the viability is 87% in test [1]; 87% (inactive) in test [3]; 101% (inactive) in [4]; 96.4% (inactive) in test [5]; 94% in test [6] (setting [16]); 96.4% in test [6] (setting [17]). Moreover, the viability in [12] was 102% (inactive); in [13], 94.2% (inactive). For the same molecule, in [2], the Her2 level was 101% (inactive). Further, in test [6] (H69AR cells + 2 uM doxorubicin), the differential viability (reversal) is 2.38% (inactive). The inhibition was -1.07% (inactive) in [7], 2.67% (inactive) in test [8] and 1.26% (inactive) in test [14]. Moreover, the growth inhibition in test [9] is -5.7% (inactive); in test [10], 2.56% (inactive). For the same molecule, in test [11], the viability increase was -1.78% (inactive). Further, the RAM network inhibition in [15] was 1.41% (inactive).

Take `CCOC(=O)c1cccc(NC(=O)CNS(=O)(=O)c2cccs2)c1`: the viability in test [1] was 95.5%; in test [3] it was 95.5% (inactive); in test [4] it was 97% (inactive); in test [5] it was 88.3% (inactive); in [6] (setting [16]), 90.4%; in test [6] (setting [17]), 88.3%. Also, the viability in test [12] was 102% (inactive); in test [13], 97.7% (inactive). Further, in [2], the Her2 level is 92% (inactive). Also, the differential viability (reversal) in test [6] (H69AR cells + 2 uM doxorubicin) was -2.06% (inactive). The inhibition in test [7] was -8.36% (inactive); in test [8], -5.71% (inactive); in test [14] it was 1.43% (inactive). The growth inhibition in test [9] was -0.595% (inactive); in [10], -4.69% (inactive). Also, in test [11], the viability increase is 0.66% (inactive). Moreover, the RAM network inhibition in [15] is 0.44% (inactive).

As for `CCOC(=O)C1=C(C)N(C)C(=O)NC1c1cccc(O)c1` (stereo not drawn), the viability in test [1] was 102%; in test [3] it was 102% (inactive); in test [4], 90.1% (inactive); in [5], 86.9% (inactive); in test [6] (setting [16]), 101%; in test [6] (setting [17]) it was 86.9%. For the same molecule, the viability in test [12] was 99.2% (inactive); in [13], 95.9% (inactive). The Her2 level in [2] is 85% (inactive). Also, the differential viability (reversal) in [6] (H69AR cells + 2 uM doxorubicin) was -13.7% (inactive). Besides, the inhibition is -0.9% (inactive) in test [7], -6.5% (inactive) in test [8] and -0.435% (inactive) in [14]. For the same molecule, the growth inhibition in test [9] was -6.63% (inactive); in test [10], 4.03% (inactive). Besides, the viability increase in test [11] was -0.55% (inactive). The RAM network inhibition in [15] was -0.57% (inactive).

With `CC1CN(c2ccc(Oc3ccccc3)cc2)c2nc3c(c(=O)n(CC(N)=O)c(=O)n3C)n2C1` (stereo not drawn), the viability in [1] is 107%; in [3], 107% (inactive); in test [4], 77.5% (inactive); in test [5], 79.1% (inactive); in test [6] (setting [16]), 74.4%; in test [6] (setting [17]) it was 79.1%. The viability in test [12] is 104% (inactive); in test [13], 94.4% (inactive). Also, the Her2 level in test [2] is 101% (inactive). Moreover, the differential viability (reversal) in test [6] (H69AR cells + 2 uM doxorubicin) is 4.74% (inactive). In addition, the inhibition was -4.67% (inactive) in test [7], -5.17% (inactive) in test [8] and 2.65% (inactive) in test [14]. The results for the growth inhibition in test [9] and in [10] were -3.86% (inactive) and 6.34% (inactive), respectively. Moreover, in [11], the viability increase is -3.54% (inactive). In addition, the RAM network inhibition in [15] is 6.01% (inactive).

On to `CC(C)n1c(CN2CCN(C)CC2)nc2c1c(=O)n(C)c(=O)n2C`, for which the viability was 95.5% in test [1]; 95.5% (inactive) in [3]; 93.8% (inactive) in [4]; 98.5% (inactive) in test [5]; 89.2% in [6] (setting [16]); 98.5% in test [6] (setting [17]). Further, the viability in [12] was 101% (inactive); in test [13], 103% (inactive). Besides, the Her2 level in test [2] is 86% (inactive). Besides, in test [6] (H69AR cells + 2 uM doxorubicin), the differential viability (reversal) is 9.28% (inactive). The values for the inhibition in test [7], in test [8] and in test [14] were -7.57% (inactive), 1.8% (inactive) and 0.885% (inactive), respectively. Further, the growth inhibition was -7.82% (inactive) in test [9] and 4.92% (inactive) in [10]. Also, the viability increase in [11] is 0.07% (inactive). Besides, the RAM network inhibition in test [15] is 5.22% (inactive).

These data come from PubChem BioAssay.
